Source: PubChem BioAssay
Compounds with a hit are over-represented: about 3.9% of the library has one in this group of screens.
MITF act: activators of MITF-driven TRPM1 promoter activity in SK-MEL-5 cells | hit rate 0.75% among 300,000 | AID 588334 | activation, % at 12.5 µM | SK-MEL-5 TRPM1-promoter luciferase, 24 h; % of positive control, neutral wells = 0;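 active = mean activation of at least 80% with every replicate also reaching 80%; inconclusive = mean reaches 80% but some replicate falls short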;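 also: 0% = neutral control wells and 100% = parthenolide positive control wells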
HSF1 activator: increases HSF-1 driven luciferase reporter signal | NIH3T3-HGL HSF-1 luciferase reporter, MG132, 8 h; 100% = twice DMSO control signal | activation, % at 9 µM | hit rate 1.7% among 300,000 | AID 504408;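 active = mean replicate activation of at least 50% with a set share of replicates each reaching 50%; inconclusive = only one of those two conditions met; inactive = mean below 50% and too few replicates reaching it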;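 also: 0% = median of the neutral control wells and 100% = twice that signal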
HSF1 inh: HSF1 inhibition. NIH3T3-HGL HSE-luciferase, MG132-induced, luminescence 8 h; hits give low values. activity change, negative = inhibition, % at 7.5 µM (by protocol). hit rate 0.77% among 300,000. AID 2098;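 active = more than half of replicate wells show activity change below -50%, luminescence cut by over half; inconclusive = some wells, but at most half, below -50%; inactive = no replicate well below -50%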;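 also: luciferase reports HSF-1 transcriptional activity via heat shock element; 0% = median of DMSO wells and -100% = zero luminescence signal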
Wnt bcat act: activates Wnt/beta-catenin signaling in a reporter cell assay; AID 743398; activator, plate reader; activation, % at 9.35 µM; hit rate 1.2% among 300,000; in the data active = activation above about 30%, passing the limit was not always enough; inconclusive = no clear call, values can overlap the other calls;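 also: 0% = neutral control wells and 100% = positive control wells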
esBAF inh: inhibitors of esBAF chromatin remodeling in mouse ES cells; reporter increase, % at 12.5 µM; Bmi1-luciferase knock-in reporter, 24 h; 100% = twice the neutral-well signal; hit rate 2% among 350,000; AID 602393; in the data active = activation above about 40%; inconclusive = no clear call, values can overlap the other calls;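 also: 0% = median of the plate's neutral control wells and 100% = double that signal; a rise in the Bmi1 reporter signal indicates esBAF inhibition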
The depositor's hits bear a star; ? = inconclusive; . = no result given.

SMILES | MITF act | HSF1 activator | HSF1 inh | Wnt bcat act | esBAF inh
CN(C)c1ccc(N=Nc2ccc(S(N)(=O)=O)cc2)cc1 | 67.3 | 32.2 | 32.6 | 42.4* | 4.2
C[C@@H]1CN([C@@H](C)CO)C(=O)c2cccc(NS(=O)(=O)c3cn(C)cn3)c2O[C@@H]1CN(C)C | . | . | . | . | 0.3
CCCNC(=O)Nc1ccc2c(c1)C(=O)N(C)[C@H]1CC[C@H](CC(=O)NC)O[C@@H]1CO2 | . | . | . | . | 2.7
COc1ccc(N2CCN(C(=O)Cc3ccc(C)cc3)CC2)cc1 | . | 39.3 | 11.8 | -0.6 | 0.7
COc1ccc(CNC(=O)CN2C(=O)C(C)N(c3ccc(C)cc3)C2=O)cc1 (stereo unspecified) | -2.3 | 53.9* | 16.3 | . | -6.9
CCOc1ccc2sc(NS(=O)(=O)c3ccc(OC)c(OC)c3)nc2c1 | -9.9 | 64.4* | 32.1 | . | 3.1
Cc1cc(-c2nc(-c3ccc(C(C)(C)C)cc3)no2)no1 | 100.3* | 21.6 | 14.9 | 2.6 | 61.8*
C[C@@H](O)C#Cc1ccc([C@@H]2[C@H](CO)N3CCCCN(C(=O)c4ccc5c(c4)OCO5)C[C@@H]23)cc1 | . | . | . | . | 5.3
Nc1nc(-c2c[nH]c3ccccc23)cs1 | 17.2 | -6.4 | 6.9 | 2.6 | -1.1
Cc1cc(NC(=O)COc2coc(CN3CCN(c4ccccc4)CC3)cc2=O)no1 | 2.9 | 2.8 | 0.5 | -2.0 | -2.6
COc1cccc(-c2ccc3c(c2)[C@H]2[C@H](CCN2S(=O)(=O)c2ccccc2C)[C@@H](CO)N3)c1 | . | . | . | . | -12.6
COC(=O)c1ccc(-c2ccc([C@H]3[C@H]4C=CC[C@@H](C)[C@@H]4C(=O)N3Cc3ccccc3)c(F)c2)cc1 | . | -31.0 | -15.5 | -11.6 | 58.6*
COc1ccc(CN2CCN(c3nc4ccccc4s3)CC2)cc1 | . | 12.4 | 2.0 | 2.0 | 29.0
CCn1c(SCC(=O)Nc2ccc(N(C)C)cc2)nnc1-c1cccc(C)c1 | -6.9 | -79.7 | -75.6* | . | 8.7
C[C@@H]1CN([C@@H](C)CO)C(=O)CCCn2nncc2CO[C@H]1CN(C)Cc1ccc(C(=O)Nc2ccccc2N)cc1 | . | . | . | . | -20.5
O=C(CSc1nnc(-c2ccc(Cl)cc2)o1)N1CCOCC1 | 97.1* | 17.5 | 6.5 | 9.9 | ?
CCC(=O)Nc1ccc2c(c1)C(=O)N(C)C[C@@H](OC)[C@@H](C)CN(Cc1cccnc1)[C@H](C)CO2 | . | . | . | . | 1.7
C[C@@H]1CCCCO[C@@H](CN(C)S(=O)(=O)c2cn(C)cn2)[C@@H](C)CN([C@@H](C)CO)C(=O)c2cc(NC(=O)Nc3ccc(F)cc3)ccc2O1 | . | . | . | . | -2.0
Cc1ccc(NC(=O)Nc2cccc(F)c2)nc1 | . | 24.3 | 17.0 | 4.4 | 52.6*
COc1cccc2sc3cc(C#Cc4ccccn4)ccc3c(=O)c12 | 101.0* | . | . | 13.4 | ?
COc1cc(OC)cc(-c2noc(-c3csc([C@H]4C[C@H](O)[C@@H](CO)O4)n3)n2)c1 | . | . | . | 38.9* | 70.7*
CC1C=Cc2ccccc2N1C(=O)c1ccccc1 (stereo unspecified) | 15.3 | -70.3 | -63.1* | -2.0 | 6.8
COc1cc2nn(-c3ccccc3N)nc2cc1OC | . | . | . | 42.4* | .
Cc1ccc(-c2csc(N3CCC(C(N)=O)CC3)n2)cc1 | 58.7 | . | . | 12.3 | 27.0
CC(C)NC(=O)N(C)C[C@@H]1Oc2ccc(NC(=O)Nc3ccc4c(c3)OCO4)cc2CC(=O)N([C@@H](C)CO)C[C@H]1C | . | . | . | . | 0.2
SMILES | MITF act | HSF1 activator | HSF1 inh | Wnt bcat act | esBAF inh
C[C@H]1CN([C@@H](C)CO)S(=O)(=O)c2ccc(C#CC3CC3)cc2O[C@@H]1CN(C)C(=O)C1CC1 | . | . | . | . | 7.8
CCOc1ccc(-c2nnc(-c3ccccc3)n2-c2ccccc2)cc1 | . | 20.3 | 10.1 | 59.4* | 24.4
COC(=O)c1c(-c2ccc(OC)cc2)sc2ccc(OC)cc12 | 66.5 | . | . | 41.8* | 45.9*
CN(CCO)c1nc(N)c(C#N)c(CC#N)c1C#N | 8.3 | 22.6 | 2.9 | 3.0 | .
Cc1cc2nc(C3CCCN(C(=O)NCc4ccccc4)C3)[nH]c2cc1C (stereo unspecified) | 39.3 | 39.1 | 26.7 | 46.0* | 36.1
CO[C@H]1CC[C@@H]2CCOc3c(C#N)cccc3C(=O)N(C)C[C@@H](C)C(=O)N(C)C[C@@H]1O2 | . | . | . | . | 2.6
Cc1cccc2sc(NNC(=O)C3COc4ccccc4O3)nc12 (stereo unspecified) | -17.6 | -90.2 | -86.8* | -2.5 | -0.3
O=C(Nc1sc2c(c1C(=O)O)CCCCC2)c1cccs1 | 30.6 | 27.4 | 4.2 | 11.9 | .
O=c1c2sccc2nc(SCc2cc(=O)n3cc(Cl)ccc3n2)n1Cc1ccccn1 | 34.3 | 25.3 | 9.6 | 7.3 | .
Cc1cc(C)c(C(N)=O)c(Nc2cccc(Cl)c2)n1 | 4.7 | 14.1 | 0.5 | 2.3 | -0.2
O=C(/C=C/c1ccccc1[N+](=O)[O-])c1ccccc1Br | 8.5 | 64.8* | 42.6 | 12.8 | 18.2
Cc1ccc(-c2cnc3c(c2)C(=O)N([C@H](C)CO)C[C@@H](C)[C@H](CN(C)S(C)(=O)=O)O3)cc1 | . | . | . | . | 1.4
CCCSc1nnc2n(-c3ccccc3OC)c(=O)c3c4c(sc3n12)CCC4 | 5.4 | 58.8* | 21.2 | . | -8.9
